Assay outcomes from PubChem.
Keap1-Nrf2 PPI: disrupts human Keap1 binding to Nrf2 peptide | Q14145 | Keap1 Kelch-Nrf2 peptide fluorescence polarization, 1536-well | inhibition, % at 9.4 µM | 340,000 compounds, 0.15% hits; in the data active = inhibition above about 12%;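 note: human Keap1 Kelch domain with fluorescein labeled Nrf2 9mer peptide probe; 0% = neutral control wells and 100% = peptide positive control; higher means more block of Keap1 binding to Nrf2 peptide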
Target sequence (Q14145 whole entry, looked up, the tested form may be a part): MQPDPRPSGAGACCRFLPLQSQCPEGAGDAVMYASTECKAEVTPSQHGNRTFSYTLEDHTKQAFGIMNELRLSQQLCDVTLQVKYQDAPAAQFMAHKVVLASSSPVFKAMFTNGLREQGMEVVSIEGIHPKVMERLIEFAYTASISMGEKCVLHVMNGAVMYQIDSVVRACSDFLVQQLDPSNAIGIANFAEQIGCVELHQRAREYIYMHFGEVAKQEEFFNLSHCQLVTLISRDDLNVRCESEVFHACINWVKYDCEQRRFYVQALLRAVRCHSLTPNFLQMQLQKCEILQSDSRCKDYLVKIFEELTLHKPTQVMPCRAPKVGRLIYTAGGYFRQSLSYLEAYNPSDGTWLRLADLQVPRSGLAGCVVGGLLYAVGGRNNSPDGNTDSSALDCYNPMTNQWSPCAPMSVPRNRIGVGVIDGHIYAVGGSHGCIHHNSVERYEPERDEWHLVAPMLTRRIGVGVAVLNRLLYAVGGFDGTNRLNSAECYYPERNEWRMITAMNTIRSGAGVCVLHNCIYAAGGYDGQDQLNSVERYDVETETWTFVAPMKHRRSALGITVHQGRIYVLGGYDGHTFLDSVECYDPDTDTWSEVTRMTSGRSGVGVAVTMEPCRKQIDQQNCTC
cardiac RTF act: increases calcium sensitivity of human cardiac regulated thin filaments. P19429+P45379. IANBD-labeled TnC RTF fluorescence at EC20 calcium; 0% EC20 calcium, 100% full calcium. activation, % at 7.2 µM. 340,000 compounds, 0.24% hits. AID 493008;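 active = activation above the mean over all tested compounds plus 3 SD, cut at about 30% in these data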;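 note: rise in fluorescence read as greater calcium sensitivity of cardiac thin filaments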
Cardiac RTF inh: cardiac RTF calcium desensitization; IANBD-labeled cardiac RTF, Ca2+ fluorescence; inhibition, % at 7.15 µM; 340,000 compounds, 0.12% hits; AID 493244;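 active = inhibition above the mean inhibition of all tested compounds plus 3 SD, cut at about 17% in these data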;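 note: assay run at fixed EC70 calcium of 1.6 mM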
C-LANA FP: inhibitors of KSHV LANA C-terminal domain DNA binding; MBP-C-LANA/FAM-LBS DNA binding, fluorescence polarization; AID 504423; inhibition, % at 9 µM; 340,000 compounds, 0.078% hits;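 active = highest replicate inhibition at or above 60% at 9 µM, even if other replicates fall short; inactive = all replicates below 60% inhibition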;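 note: 0% = neutral control wells and 100% = 4 µM acridine orange control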
eLon inh: inhibitors of E. coli Lon protease | P0A9M0 | 360,000 compounds, 0.42% hits | purified E. coli Lon protease, fluorescence polarization | inhibition, % at 7.94 µM; in the data active = inhibition above about 13%, passing the limit was not always enough;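 note: 0% = enzyme with probe and DMSO and 100% = no enzyme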
E coli Lon conf: confirmation of E. coli Lon protease inhibitors. inhibition, % at 7.94 µM. 1,400 compounds, 31% hits. shares compounds with eLon inh. purified E. coli Lon, fluorescence polarization; in the data active = inhibition above about 16%;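 note: 0% = enzyme with probe and DMSO and 100% = no enzyme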
An asterisk follows results filed as active; i = inactive; . = not tested or not shown; + = active, no number. In the library only some 0.82% were active in any assay of this set; here they are far more common.

SMILES	Keap1-Nrf2 PPI	cardiac RTF act	Cardiac RTF inh	C-LANA FP	eLon inh	E coli Lon conf
Cc1ccc(S(=O)(=O)Nc2cc3c(C(=O)Nc4ccccc4)c(C)oc3c3ccccc23)cc1	-2	3	5	0	25*	40*
COC(=O)CC1OCC=C2CN3CCC45C6=CC(=O)C(=O)C([N+](=O)[O-])=C6NC4C1C2CC35 (stereo unspecified)	.	.	.	.	2	.
CCOC(=O)N1CCN(C(=O)C(=O)c2cn(CC(=O)N3CCCCCC3)c3ccccc23)CC1	1	0	-3	1	20*	2
Cc1cc2nc(-c3nnnn3-c3c(C)cccc3C)c(=O)[nH]c2cc1C	.	.	.	.	-4	.
CC1=C(C(=O)N2CCOCC2)CC(CC(=O)NCCCCc2ccccc2)C(=O)N1Cc1ccc(C(C)(C)C)cc1 (stereo unspecified)	.	.	.	.	-1	.
Cc1c(O)c2c3c(cccc3c1O)C(=O)N(c1ccccc1)C2=O	4	52*	-31	28	-14	.
CC1(C(=O)NCCC(F)(F)F)Cc2c(-c3ccccc3)ccnc2O1 (stereo unspecified)	.	.	.	.	-11	.
Nc1nc2ccc(Cl)cc2cc1C(=O)NCCc1c[nH]c2ccccc12	.	.	.	.	3	.
CC(C)Nc1ncnc2c1ncn2[C@H]1CN(Cc2ccc(F)cc2)C[C@@H](CO)O1	.	.	.	.	-3	.
CC1(Cc2ccc(F)c(Cl)c2)C(=O)Nc2c(Cl)cccc21 (stereo unspecified)	.	.	.	.	-1	.
O=C(O)CC(C(=O)O)C(=Cc1ccccc1)c1ccccc1 (stereo unspecified)	.	.	.	.	0	.
O=C(c1ccc(N2C(=O)CCC2=O)cc1)N1CCCSC1=Nc1ccccc1	.	.	.	.	5	.
CC(C)CN(C(=O)CCNC(=O)c1ccc(Cl)cc1)C1CCS(=O)(=O)C1 (stereo unspecified)	-4	-6	-8	3	-10	.
NC(Cc1ccccc1)c1csc(NC(=O)c2cccc(OC(F)(F)F)c2)n1 (stereo unspecified)	.	.	.	.	-1	.
O=C(NC12CC3CC(CC(C3)C1)C2)c1cc([N+](=O)[O-])ccc1N1CCOCC1	-4	0	6	4	19*	-7
O=C(CN(C(=O)Cn1nnc(-c2ccc(F)cc2)n1)c1ccc(F)cc1)NC1CCCC1	2	-4	-6	-1	18*	1
CC1(C)CC(=O)C(C=Nc2ccc(C(=O)c3ccccc3)cc2N=CC2=C(O)CC(C)(C)CC2=O)=C(O)C1	-7	44*	-82	1	13*	-20
CCc1ccc(Nc2n[n+](-c3ccccc3)c(-c3ccc(OCc4ccccc4)cc3)s2)cc1	-6	2	-4	4	-7	.
Cc1c(C)n(C)c2ccc(C(=O)NCCCN3CCOCC3)cc12	-2	-4	-4	1	56*	-2
CC(=O)NCC1(c2ccccc2)CCN(CCCC(=O)c2ccc(F)cc2)CC1	.	.	.	.	-18	.
CN1CCc2c(sc(NC(=O)CS(=O)(=O)c3ccccc3)c2C(N)=O)C1	-2	-1	-14	0	2	.
Cc1cc(NC(=O)c2coc(=O)c(Br)c2)ccc1C(C)C	-3	.	.	1	24*	19*
CC1=CC(=O)Nc2ccccc2S1	-3	-2	-9	1	-46	.
O=C(NC1CCCCC1)c1cc(S(=O)(=O)N2CCCCC2)ccc1N1CCOCC1	-2	-2	4	0	20*	-2
Cc1ccc(/C=C(\C#N)C(=O)NC(C)C)o1	-7	5	-2	1	-10	.
SMILES	Keap1-Nrf2 PPI	cardiac RTF act	Cardiac RTF inh	C-LANA FP	eLon inh	E coli Lon conf
CSC[C@H]1CN(CCc2ccccc2)C(=O)[C@@H]1CC(=O)Nc1ccccc1	.	.	.	.	-4	.
Cc1cc(OCC(=O)N2CCOCC2)ccc1NC(=O)c1ccccc1C	-7	-2	8	0	17*	0
Cc1cc(Br)cn2c(Cc3ccsc3)c(-c3ccc(F)cc3)nc12	.	.	.	.	25*	3
Cc1nn(C)c(C)c1N1C(=O)c2cccc3c(N)ccc(c23)C1=O	116*	+	i	183*	+	+
COc1cccc(CNc2nc3cc(-c4ccccc4CO)sc3c(=O)n2C)c1	.	.	.	.	-3	.
CC(C)CN1C(=O)C(=O)N(CC(=O)NCCCc2ccccc2)C1=O	.	.	.	.	-10	.
C(/C=C/c1ccccn1)=C\c1ccccc1	-1	-2	-4	4	36*	2
Oc1ccc(Cl)cc1N=Nc1ccccc1	-4	-8	4	-1	2	.
CCOC(=O)c1[nH]c(C)c(C(=O)OCC(=O)N2CCc3ccccc32)c1C	1	0	-3	0	139*	-13
CCOc1ccc(NS(=O)(=O)c2ccc(NS(=O)(=O)c3ccccc3)cc2)cc1	6	-2	-7	1	3	.
C=CCOc1ccccc1CNc1ccc2[nH]c(=O)[nH]c2c1	-8	1	0	-1	25*	-3
COc1cccc(CN2CC(C(=O)N(C)Cc3nc4ccc(F)cc4[nH]3)CCC2=O)c1 (stereo unspecified)	0	5	1	-1	69*	-19
O=C1CCC(C(=O)N2CCCC(C(=O)c3ccc4ccccc4c3)C2)=NN1 (stereo unspecified)	-1	4	3	1	13*	-7
CN1C(=O)N(C)c2ccc(C=O)c3cccc1c23	2	6	-24	2	16*	15
COc1ccc(-c2nc(NCCN(C)C)nc3ccsc23)c(C)c1	.	.	.	.	7	.
C[C@H](CO)N1C[C@H](C)[C@H](CN(C)C(=O)Nc2cccc(F)c2)Oc2cc(C#CC3(O)CCCC3)ccc2S1(=O)=O	.	.	.	.	13*	-2
COC(=O)C(C)Sc1nnc(Cc2cc(=O)[nH]c(=O)[nH]2)n1-c1ccc(Cl)cc1 (stereo unspecified)	0	10	-23	18	37*	8
O=c1[nH]nc(CNc2ccc(O)cc2)c2ccccc12	-8	4	-6	2	51*	-11
C[C@H]1CN=C(Nc2ccccc2)N1CCC1CCCCC1	-7	0	9	2	12	.
CC(C)C[C@H]1CN([C@@H](CC(C)C)CN2CCCC2CN2C(=S)NC[C@@H]2Cc2ccccc2)C(=S)N1CCc1ccccc1 (stereo partly specified)	.	.	.	.	-11	.
C=C(C)c1cccc(C(C)(C)NC(=O)Nc2ccc(OC)nc2)c1	-2	4	-13	4	46*	18*
COC(=O)c1cc2c(C)cc3ccc(C)cn3c-2c1C(=O)OC	4	12	-12	9	40*	78*
CC1=C(C(=O)c2ccccc2)C(c2cccc([N+](=O)[O-])c2)NC(=S)N1 (stereo unspecified)	-3	-6	4	-1	26*	1
C=CCN(CC=C)c1nc2ccccc2nc1C(C#N)C(=O)OC(C)C (stereo unspecified)	-5	5	-15	3	16*	-12
